# A selection: hits, their analogues and other compounds. The true share with any hit is near 3%.
# SENP7 block – inhibitors of human SENP7 protease | hit rate 1.5% among 330,000 | inhibition, % at 5 µM | recombinant SENP7, Z-RLRGG-aminoluciferin luminescence, 40 min;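 active = inhibition above about 50% at the single test dose, limit read from the data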;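 note: plate controls were DMSO with enzyme for no effect and no enzyme buffer wells for full effect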
# SENP8 block-1 – SENP8 protease inhibition; inhibition, % at 10 µM; AID 2540; purified SENP8, Z-RLRGG-aminoluciferin cleavage, luminescence; hit rate 1.2% among 330,000; in the data active = inhibition above about 50%
# PPC-1+TRAIL kill – PPC-1 cancer cell killing with TRAIL present | PPC-1 cells + TRAIL, ATPLite viability luminescence | cell killing (% activity), % at 4 µM or 5 µM | hit rate 0.41% among 220,000 | AID 1443;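 active = cell killing above 50% in the first pass at 4 µM, then a duplicate retest at 5 µM averaging 50% or more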;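 note: plate controls were cells with TRAIL plus DMSO for no effect and medium-only wells lacking cells for full effect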
# SENP8 block-2 – inhibitors of human SENP8 protease; Q96LD8; recombinant SENP8, Nedd8 substrate fluorescence; inhibition, % at 20 µM; hit rate 0.64% among 360,000; AID 602440; in the data active = inhibition mostly above about 40%, no sharp cut-off; inactive = mostly below about 27%
# TRAIL sens C8 – sensitizes caspase-8 expressing cells to TRAIL; NB7+C8 cells + TRAIL, ATPlite viability luminescence; inhibition (viability loss, TRAIL sensitization), % at 10 µM; hit rate 1% among 360,000;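 active = compounds causing at least 50% loss of cell viability in the single-dose screen, relative to plate controls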
# SENP6 block – inhibitors of human SENP6 protease; Recombinant SENP6 catalytic domain, aminoluciferin luminescence; inhibition, % at 10 µM; hit rate 1.8% among 330,000;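 active = inhibition above about 50% at the single tested dose, limit read from the data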;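 note: plate controls were DMSO wells with enzyme for no effect and DMSO wells lacking enzyme for full effect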
# Target sequence (Q9GZR1 628-1112 limits assumed): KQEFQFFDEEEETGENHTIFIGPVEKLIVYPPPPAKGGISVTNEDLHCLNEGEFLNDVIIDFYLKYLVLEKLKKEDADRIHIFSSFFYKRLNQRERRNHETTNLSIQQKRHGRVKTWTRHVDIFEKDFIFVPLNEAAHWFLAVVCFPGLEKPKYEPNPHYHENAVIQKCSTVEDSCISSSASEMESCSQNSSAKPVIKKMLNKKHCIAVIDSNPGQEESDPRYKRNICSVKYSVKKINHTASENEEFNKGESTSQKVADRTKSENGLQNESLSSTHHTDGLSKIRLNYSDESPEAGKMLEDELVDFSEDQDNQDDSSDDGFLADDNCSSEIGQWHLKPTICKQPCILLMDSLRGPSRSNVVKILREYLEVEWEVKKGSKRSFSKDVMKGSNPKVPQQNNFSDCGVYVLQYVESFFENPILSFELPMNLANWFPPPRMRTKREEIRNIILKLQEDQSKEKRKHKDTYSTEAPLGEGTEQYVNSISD
# SENP8 confirm – human SENP8 inhibition, confirmed | shares compounds with SENP7 block | Recombinant SENP8, Z-RLRGG-aminoluciferin luminescence, 60 min | inhibition, % at 12.5 µM | hit rate 40% among 6,200 | AID 488912;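 active = mean inhibition across replicates above about 50%, limit read from the data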
# SENP6 confirm – confirmation of human SENP6 protease inhibitors | shares compounds with SENP7 block | recombinant SENP6, Z-RLRGG-aminoluciferin luminescence | inhibition, % at 12.5 µM | hit rate 58% among 6,200 | AID 488915
# SENP7 conf – confirmation of human SENP7 protease inhibitors | shares compounds with SENP7 block | recombinant SENP7, Z-RLRGG-aminoluciferin luminescence, 40 min | inhibition, % at 12.5 µM | hit rate 69% among 6,200 | AID 488917
# Casp3 SENP sel – selectivity test for SENP inhibitors: human caspase-3 inhibition | purified caspase-3, Z-DEVD-aminoluciferin luminescence, 60 min | shares compounds with SENP7 block | AID 488918 | inhibition, % at 12.5 µM | hit rate 60% among 6,200;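 active = mean inhibition above about 50%, limit read from the data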;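 note: plate controls were enzyme with DMSO for no effect and wells without caspase-3 for full effect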
# SENP luc ctr – luminescence interference (SENP counter-screen). shares compounds with SENP7 block. Pre-incubated SENP8/Z-RLRGG-aminoluciferin, luciferase luminescence interference. inhibition, % at 12.5 µM. hit rate 39% among 6,200;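 active = mean inhibition above about 50% when retested at one dose, limit read from the data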;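 note: plate controls were DMSO wells with completed reaction for no effect and substrate without enzyme for full effect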
# An asterisk follows results filed as active; / = no result shown.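 Rule for the calls, unless noted: active = mean inhibition above about 50% in the one-dose retest (limit read from the data); inactive = the rest.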
SMILES,SENP7 block,SENP8 block-1,PPC-1+TRAIL kill,SENP8 block-2,TRAIL sens C8,SENP6 block,SENP8 confirm,SENP6 confirm,SENP7 conf,Casp3 SENP sel,SENP luc ctr
O=C(NN=Cc1ccc(O)cc1)C(=O)NN=Cc1ccc(O)cc1,/,/,/,-151,5,/,/,/,/,/,/
Nc1ccc2oc(-c3ccc4nc[nH]c4c3)nc2c1,58*,30,31,-321,57*,67*,54*,55*,86*,80*,50*
Cc1ccnc(NC(=O)/C=C/c2cccs2)c1,67*,57*,68*,-7,79*,86*,71*,71*,91*,83*,47
O=C(Nc1nnc(SCCC2OCCO2)s1)C1CC(=O)N(c2ccc(F)cc2)C1 (stereo unspecified),-5,2,/,6,-5,5,/,/,/,/,/
CC(=O)Nc1ccc(NC(=O)CC2Nc3cccc4cccc(c34)NC2=O)cc1 (stereo unspecified),75*,75*,10,-91,-14,93*,-3,-2,5,4,-3
O=C(OCc1cc(=O)n2ccsc2n1)c1ccc(O)cc1O,39,47,/,-78,-3,64*,55*,49,79*,76*,61*
Cc1ccc(-c2cc(-c3cccc(F)c3)n[nH]2)c(O)c1,44,41,26,26,8,78*,75*,72*,87*,13,19
Nc1c(C(=O)O)ccc2c1C(=O)c1ccccc1C2=O,4,54*,3,29,1,-9,69*,66*,83*,79*,73*
Nc1ccn([C@@H]2O[C@H](C(=O)N3CCSC3)[C@@H](O)[C@H]2O)c(=O)n1,/,/,/,17,-3,/,/,/,/,/,/
COc1ccc(/C=C2\CCCC3C2=NN(C(=O)CSc2ncn[nH]2)C3c2ccc(OC)cc2)cc1 (stereo unspecified),3,-7,-6,-86,21,0,/,/,/,/,/
COc1ccc(-c2cc(N3C(=O)Nc4ccccc4N3O)n[nH]2)cc1,-3,-14,-11,10,6,-31,/,/,/,/,/
COc1ccc(NC(=O)CSc2nc(C)c3c(c2C#N)CCCC3)cc1,2,-1,0,16,-16,8,/,/,/,/,/
COc1ccc(NC(=O)Nc2cccc3c2O[C@H](CN(C)S(=O)(=O)c2c(C)noc2C)[C@@H](C)CN([C@H](C)CO)C3=O)cc1,-8,-13,/,-8,-11,0,/,/,/,/,/
Cc1ccc2c(CC(=O)N3CCc4ccccc43)coc2c1,82*,66*,41,0,25,81*,21,30,60*,70*,9
CCOC(=O)c1sc(N)nc1C(F)(F)F,/,/,/,1,-19,/,/,/,/,/,/
Cc1ccc(C)c(NC(=O)CCc2nnc3ccc(NCc4ccco4)nn23)c1,-3,5,/,4,1,-6,/,/,/,/,/
CN(C)c1ccc(C=Nc2ccc(N(C)C)cc2)cc1,23,-16,18,5,-1,22,/,/,/,/,/
COc1ccc(N2C(=O)/C(=C/c3ccc([N+](=O)[O-])cc3)C=C2c2ccccc2)cc1,60*,1,8,21,12,-9,7,7,9,7,2
CCc1ccc(/C=C2\SC(=S)N(CCCC(=O)Nc3ccccc3C(=O)O)C2=O)cc1,4,-2,/,32,5,1,/,/,/,/,/
CCCCC(=O)Nc1cc(C)c(NC(=O)c2ccco2)cn1,9,-17,/,8,-18,-7,/,/,/,/,/
CCc1sc(C(=O)Nc2nc(C)cs2)cc1C,65*,68*,/,-44,30,85*,70*,69*,92*,69*,69*
Cc1ccc(-c2nc3ccccc3nc2NN)cc1,79*,85*,10,-312,15,91*,20,67*,92*,74*,31
N/C(=N\OC(=O)/C=C/c1ccccc1)c1ccccc1,-2,80*,-2,9,43,90*,90*,89*,99*,90*,83*
O=C(Nc1nc2ccsc2c(=O)s1)c1ccco1,77*,53*,12,-86,-3,72*,79*,72*,94*,46,77*
COC(=O)c1ccc(NC(=O)Nc2ccc(F)cc2)cc1,49,46,27,6,14,68*,42,42,80*,48,62*
SMILES,SENP7 block,SENP8 block-1,PPC-1+TRAIL kill,SENP8 block-2,TRAIL sens C8,SENP6 block,SENP8 confirm,SENP6 confirm,SENP7 conf,Casp3 SENP sel,SENP luc ctr
CCCCCCCNC(=O)CN1N=C(c2ccc(C)cc2)CCC1=O,1,1,/,12,-7,11,/,/,/,/,/
Clc1nc2ccccc2cc1-c1nnn(-c2ccccc2)n1,33,8,8,-12,19,7,/,/,/,/,/
COc1ccc(Cl)cc1NC(=O)CCc1nnc2ccc(N3CCN(C)CC3)nn12,-5,4,/,4,-2,-4,/,/,/,/,/
NC(=S)Nc1cc2ccccc2c2ccccc12,-7,7,8,-127,0,9,/,/,/,/,/
Cc1ccc(Nc2nc3nonc3[nH]c2=O)cc1,60*,60*,11,10,2,36,75*,66*,84*,74*,71*
CC(=O)Nc1cc(-c2cccc(C(=O)NCCO)c2)cn2c(-c3ccc(F)c(Cl)c3)cnc12,/,/,/,-274,5,/,/,/,/,/,/
O=c1c2sc(-c3ccccc3)cc2nc2n1CCC2,91*,81*,12,10,54*,93*,89*,89*,99*,95*,90*
Clc1cccc(Cc2c(C3CCCCC3)nc3ccc(Br)cn23)c1,/,/,/,-2,22,/,/,/,/,/,/
c1ccc(-c2ncc(-c3ccn[nH]3)s2)cc1,91*,83*,24,-387,43,91*,84*,85*,98*,87*,59*
O=C(O)c1ccccc1OCc1nc2ccccc2s1,92*,90*,/,-2,-4,92*,91*,93*,100*,85*,79*
O=C(Nc1cc(-c2ccccc2)[nH]n1)c1ccccc1,62*,59*,2,1,10,80*,68*,62*,88*,63*,71*
Cc1noc(NS(=O)(=O)c2ccc(NC(=O)c3ccc(Cl)c(S(=O)(=O)N(C)c4ccccc4)c3)cc2)c1C,6,14,/,8,16,-1,/,/,/,/,/
O=C(O)c1nn(CC(=O)N2CCN(c3ncc(C(F)(F)F)cc3Cl)CC2)c(=O)c2ccccc12,7,-3,/,10,-8,-10,/,/,/,/,/

# High-throughput results (PubChem)
